Data as given in PMC7862700, “An all-to-all approach to the identification of sequence-specific readers for epigenetic DNA modifications on cytosine”.

How the values were obtained:
Test in all cases: DAPPL (digital affinity profiling via proximity ligation, sequencing); 10 mM Tris-HCl pH 7.5, 50 mM NaCl, 1 mM DTT, 4% glycerol, room temperature, 30 min; GST-TFs on glutathione beads, 16-mer random dsDNA library, 0.1% formaldehyde crosslink after washing; high values mean tight binding
FLI1 = target: T1, FLI1 (Homo sapiens, UniProt Q01543 1-452); conditions: protein: recombinant; tags: N-terminal GST; dsDNA, one strand shown
T1 sequence: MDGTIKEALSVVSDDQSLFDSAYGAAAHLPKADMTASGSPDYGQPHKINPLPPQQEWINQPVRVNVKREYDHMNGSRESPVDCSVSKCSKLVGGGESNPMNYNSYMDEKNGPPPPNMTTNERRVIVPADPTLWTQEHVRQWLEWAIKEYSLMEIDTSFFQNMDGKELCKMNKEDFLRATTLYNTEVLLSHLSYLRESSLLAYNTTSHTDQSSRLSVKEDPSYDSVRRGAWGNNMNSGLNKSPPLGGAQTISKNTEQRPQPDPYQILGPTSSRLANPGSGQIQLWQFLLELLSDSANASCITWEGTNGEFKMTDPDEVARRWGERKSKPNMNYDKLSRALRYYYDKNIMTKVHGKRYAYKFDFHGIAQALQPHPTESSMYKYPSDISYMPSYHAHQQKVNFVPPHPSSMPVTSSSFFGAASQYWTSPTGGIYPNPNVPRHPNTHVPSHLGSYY
Outline: (§1)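 GST fusions of human transcription factors were expressed in yeast and captured with glutathione beads. Once given DNA barcodes and pooled alongside a tag-only sample, they were incubated for 30 min at room temperature with 200 nmole of a random double-stranded 16-mer DNA library in Tris/NaCl/DTT/glycerol buffer, then washed, crosslinked (0.1% formaldehyde), proximity-ligated, PCR-amplified and sequenced on an Illumina NextSeq500. The binding signal of each hexamer is its read frequency for a factor divided by its frequency for the tag-only sample.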

ELK1 = target: T2, ELK1 (Homo sapiens, UniProt P19419 1-428); conditions: protein: recombinant; tags: N-terminal GST; dsDNA, one strand shown
T2 sequence: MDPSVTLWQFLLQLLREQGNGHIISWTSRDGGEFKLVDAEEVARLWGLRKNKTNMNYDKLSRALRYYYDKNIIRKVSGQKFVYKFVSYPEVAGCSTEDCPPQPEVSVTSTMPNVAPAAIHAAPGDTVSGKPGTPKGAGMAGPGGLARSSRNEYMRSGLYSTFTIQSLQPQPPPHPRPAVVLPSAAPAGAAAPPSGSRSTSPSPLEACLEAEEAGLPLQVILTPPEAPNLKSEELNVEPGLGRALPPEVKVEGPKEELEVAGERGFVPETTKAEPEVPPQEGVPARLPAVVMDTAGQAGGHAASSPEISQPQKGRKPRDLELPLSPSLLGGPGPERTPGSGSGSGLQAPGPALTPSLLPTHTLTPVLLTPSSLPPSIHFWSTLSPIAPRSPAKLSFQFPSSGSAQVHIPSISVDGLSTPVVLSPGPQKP
Outline: as §1

GABPA = target: T3, GABPA (Homo sapiens, UniProt Q06546 1-454); conditions: protein: recombinant; tags: N-terminal GST; dsDNA, one strand shown
T3 sequence: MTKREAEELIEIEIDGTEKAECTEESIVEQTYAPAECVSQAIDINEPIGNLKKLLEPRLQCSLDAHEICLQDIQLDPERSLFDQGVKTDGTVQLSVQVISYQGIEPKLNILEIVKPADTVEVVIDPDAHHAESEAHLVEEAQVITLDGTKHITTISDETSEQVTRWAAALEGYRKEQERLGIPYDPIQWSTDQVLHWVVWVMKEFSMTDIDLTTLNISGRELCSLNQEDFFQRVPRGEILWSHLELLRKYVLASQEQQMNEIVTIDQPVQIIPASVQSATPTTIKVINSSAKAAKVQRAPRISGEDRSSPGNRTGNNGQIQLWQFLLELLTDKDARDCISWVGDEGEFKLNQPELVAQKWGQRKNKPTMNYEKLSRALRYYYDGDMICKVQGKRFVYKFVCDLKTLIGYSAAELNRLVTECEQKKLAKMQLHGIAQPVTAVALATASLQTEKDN
Outline: as §1

ERG = target: T4, ERG (Homo sapiens, UniProt P11308 1-479); conditions: protein: recombinant; tags: N-terminal GST; dsDNA, one strand shown
T4 sequence: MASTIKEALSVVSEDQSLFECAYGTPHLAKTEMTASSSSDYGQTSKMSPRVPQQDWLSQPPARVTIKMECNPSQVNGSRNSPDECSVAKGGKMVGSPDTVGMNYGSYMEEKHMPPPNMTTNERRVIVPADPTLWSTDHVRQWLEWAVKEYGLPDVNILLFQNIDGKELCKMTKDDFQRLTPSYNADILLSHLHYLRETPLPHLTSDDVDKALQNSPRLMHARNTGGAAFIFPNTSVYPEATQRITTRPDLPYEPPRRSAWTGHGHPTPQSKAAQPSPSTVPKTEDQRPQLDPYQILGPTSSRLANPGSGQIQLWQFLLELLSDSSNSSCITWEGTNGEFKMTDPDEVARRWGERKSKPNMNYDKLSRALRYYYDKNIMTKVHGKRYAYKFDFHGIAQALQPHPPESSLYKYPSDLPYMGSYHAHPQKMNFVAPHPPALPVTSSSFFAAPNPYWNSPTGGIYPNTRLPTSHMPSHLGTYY
Outline: as §1

ELF1 = ELF1 (Homo sapiens, UniProt P32519 1-619); conditions: protein: recombinant; tags: N-terminal GST; dsDNA, one strand shown
Sequence of ELF1 (P32519 whole entry): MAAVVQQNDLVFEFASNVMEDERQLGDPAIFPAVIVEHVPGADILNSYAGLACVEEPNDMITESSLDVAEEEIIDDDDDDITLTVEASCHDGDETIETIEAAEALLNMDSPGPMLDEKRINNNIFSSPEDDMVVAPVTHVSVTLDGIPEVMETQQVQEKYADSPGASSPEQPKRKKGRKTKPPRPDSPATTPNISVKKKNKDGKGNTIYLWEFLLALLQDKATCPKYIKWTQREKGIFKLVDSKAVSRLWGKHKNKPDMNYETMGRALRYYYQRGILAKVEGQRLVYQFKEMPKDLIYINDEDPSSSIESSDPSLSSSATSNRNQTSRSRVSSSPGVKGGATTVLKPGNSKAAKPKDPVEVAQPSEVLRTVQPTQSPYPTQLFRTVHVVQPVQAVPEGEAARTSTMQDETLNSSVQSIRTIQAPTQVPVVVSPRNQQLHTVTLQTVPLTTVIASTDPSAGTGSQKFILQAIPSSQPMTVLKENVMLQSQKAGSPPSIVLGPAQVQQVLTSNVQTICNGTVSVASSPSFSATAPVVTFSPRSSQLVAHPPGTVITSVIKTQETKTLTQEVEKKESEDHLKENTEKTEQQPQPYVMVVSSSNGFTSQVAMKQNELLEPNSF
Outline: as §1

EHF = target: T5, EHF (Homo sapiens, UniProt Q9NZC4 1-300); conditions: protein: recombinant; tags: N-terminal GST; dsDNA, one strand shown
T5 sequence: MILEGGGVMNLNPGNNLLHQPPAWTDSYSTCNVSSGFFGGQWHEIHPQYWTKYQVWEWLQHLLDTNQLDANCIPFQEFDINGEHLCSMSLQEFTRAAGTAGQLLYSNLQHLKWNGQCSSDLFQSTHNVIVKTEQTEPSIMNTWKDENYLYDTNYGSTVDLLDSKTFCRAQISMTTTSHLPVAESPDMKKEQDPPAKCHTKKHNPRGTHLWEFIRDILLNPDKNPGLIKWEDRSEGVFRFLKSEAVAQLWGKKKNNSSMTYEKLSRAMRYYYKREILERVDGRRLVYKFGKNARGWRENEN
Outline: as §1

SPI1 = SPI1 (Homo sapiens, UniProt P17947 1-270); conditions: protein: recombinant; tags: N-terminal GST; dsDNA, one strand shown
Outline: as §1

SPIB = SPIB (Homo sapiens, UniProt Q01892 1-262); conditions: protein: recombinant; tags: N-terminal GST; dsDNA, one strand shown
Sequence of SPIB (Q01892 whole entry): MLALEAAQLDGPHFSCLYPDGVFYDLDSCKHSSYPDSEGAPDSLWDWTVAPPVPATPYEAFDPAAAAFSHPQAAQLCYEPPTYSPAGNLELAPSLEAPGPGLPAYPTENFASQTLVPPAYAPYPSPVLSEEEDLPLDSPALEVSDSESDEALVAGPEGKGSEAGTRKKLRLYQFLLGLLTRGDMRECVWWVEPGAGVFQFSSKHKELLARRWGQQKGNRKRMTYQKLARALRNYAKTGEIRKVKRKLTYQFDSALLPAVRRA
Outline: as §1

ELK3 = target: T6, ELK3 (Homo sapiens, UniProt P41970 1-407); conditions: protein: recombinant; tags: N-terminal GST; dsDNA, one strand shown
T6 sequence: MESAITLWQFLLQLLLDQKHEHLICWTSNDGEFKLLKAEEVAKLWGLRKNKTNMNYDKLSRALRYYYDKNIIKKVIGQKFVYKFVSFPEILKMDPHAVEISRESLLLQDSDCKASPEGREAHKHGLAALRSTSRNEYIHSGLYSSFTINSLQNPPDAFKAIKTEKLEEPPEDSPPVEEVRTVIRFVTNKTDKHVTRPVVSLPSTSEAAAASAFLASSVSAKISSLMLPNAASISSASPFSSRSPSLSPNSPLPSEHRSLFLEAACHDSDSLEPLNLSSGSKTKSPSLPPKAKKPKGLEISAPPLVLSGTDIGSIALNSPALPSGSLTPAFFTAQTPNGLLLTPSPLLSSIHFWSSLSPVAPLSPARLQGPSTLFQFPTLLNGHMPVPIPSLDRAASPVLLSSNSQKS
Outline: as §1

FEV = target: T7, FEV (Homo sapiens, UniProt Q99581 1-238); conditions: protein: recombinant; tags: N-terminal GST; dsDNA, one strand shown
T7 sequence: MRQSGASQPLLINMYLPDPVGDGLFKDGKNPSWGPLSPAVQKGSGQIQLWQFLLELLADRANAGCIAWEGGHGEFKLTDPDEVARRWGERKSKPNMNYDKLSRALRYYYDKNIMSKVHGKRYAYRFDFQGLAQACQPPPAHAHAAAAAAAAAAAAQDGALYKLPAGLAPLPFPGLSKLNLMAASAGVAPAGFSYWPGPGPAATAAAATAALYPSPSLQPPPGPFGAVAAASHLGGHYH
Outline: as §1

ETV5 = ETV5 (Homo sapiens, UniProt P41161 1-510); conditions: protein: recombinant; tags: N-terminal GST; dsDNA, one strand shown
Sequence of ETV5 (P41161 whole entry): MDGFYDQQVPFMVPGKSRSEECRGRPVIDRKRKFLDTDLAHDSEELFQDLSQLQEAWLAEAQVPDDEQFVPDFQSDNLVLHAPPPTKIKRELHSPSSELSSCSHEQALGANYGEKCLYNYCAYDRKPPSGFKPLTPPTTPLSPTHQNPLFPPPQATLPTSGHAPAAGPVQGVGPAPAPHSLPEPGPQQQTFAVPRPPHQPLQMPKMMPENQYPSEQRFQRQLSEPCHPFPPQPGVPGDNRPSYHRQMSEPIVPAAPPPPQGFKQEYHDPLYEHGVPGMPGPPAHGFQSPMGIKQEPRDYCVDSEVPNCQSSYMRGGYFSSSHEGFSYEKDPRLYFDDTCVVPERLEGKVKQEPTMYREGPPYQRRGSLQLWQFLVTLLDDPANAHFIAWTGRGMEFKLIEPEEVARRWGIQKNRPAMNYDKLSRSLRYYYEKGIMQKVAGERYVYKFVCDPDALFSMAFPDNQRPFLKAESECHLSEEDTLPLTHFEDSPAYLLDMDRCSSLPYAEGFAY
Outline: as §1

HSF1 = HSF1 (Homo sapiens, UniProt Q00613 1-529); conditions: protein: recombinant; tags: N-terminal GST; chain copies: 3; dsDNA, one strand shown
Sequence of HSF1 (Q00613 whole entry): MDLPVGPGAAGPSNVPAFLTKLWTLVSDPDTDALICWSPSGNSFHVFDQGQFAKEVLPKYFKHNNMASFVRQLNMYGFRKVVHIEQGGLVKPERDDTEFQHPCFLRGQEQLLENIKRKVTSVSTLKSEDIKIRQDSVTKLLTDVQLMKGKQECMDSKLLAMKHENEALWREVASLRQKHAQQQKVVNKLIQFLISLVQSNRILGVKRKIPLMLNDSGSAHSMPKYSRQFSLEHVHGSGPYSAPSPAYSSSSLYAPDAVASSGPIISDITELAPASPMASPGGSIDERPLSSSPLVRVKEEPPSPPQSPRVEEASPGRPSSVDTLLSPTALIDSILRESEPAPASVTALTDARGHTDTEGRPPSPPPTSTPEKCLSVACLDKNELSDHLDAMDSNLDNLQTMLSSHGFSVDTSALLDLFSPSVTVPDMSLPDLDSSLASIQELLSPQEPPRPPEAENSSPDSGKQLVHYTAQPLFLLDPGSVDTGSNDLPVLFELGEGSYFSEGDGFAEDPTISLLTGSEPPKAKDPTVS
Outline: as §1

SPIC = target: T8, SPIC (Homo sapiens, UniProt Q8N5J4 1-248); conditions: protein: recombinant; tags: N-terminal GST; dsDNA, one strand shown
T8 sequence: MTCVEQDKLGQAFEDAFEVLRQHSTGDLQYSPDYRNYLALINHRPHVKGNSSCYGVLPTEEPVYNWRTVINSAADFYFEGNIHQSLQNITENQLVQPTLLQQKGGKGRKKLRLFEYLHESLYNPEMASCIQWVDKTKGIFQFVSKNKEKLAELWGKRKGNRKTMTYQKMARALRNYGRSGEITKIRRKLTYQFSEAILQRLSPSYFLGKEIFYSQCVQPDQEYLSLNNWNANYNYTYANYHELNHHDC
Outline: as §1

ELF4 = ELF4 (Homo sapiens, UniProt Q99607 1-663); conditions: protein: recombinant; tags: N-terminal GST; dsDNA, one strand shown
Sequence of ELF4 (Q99607 whole entry): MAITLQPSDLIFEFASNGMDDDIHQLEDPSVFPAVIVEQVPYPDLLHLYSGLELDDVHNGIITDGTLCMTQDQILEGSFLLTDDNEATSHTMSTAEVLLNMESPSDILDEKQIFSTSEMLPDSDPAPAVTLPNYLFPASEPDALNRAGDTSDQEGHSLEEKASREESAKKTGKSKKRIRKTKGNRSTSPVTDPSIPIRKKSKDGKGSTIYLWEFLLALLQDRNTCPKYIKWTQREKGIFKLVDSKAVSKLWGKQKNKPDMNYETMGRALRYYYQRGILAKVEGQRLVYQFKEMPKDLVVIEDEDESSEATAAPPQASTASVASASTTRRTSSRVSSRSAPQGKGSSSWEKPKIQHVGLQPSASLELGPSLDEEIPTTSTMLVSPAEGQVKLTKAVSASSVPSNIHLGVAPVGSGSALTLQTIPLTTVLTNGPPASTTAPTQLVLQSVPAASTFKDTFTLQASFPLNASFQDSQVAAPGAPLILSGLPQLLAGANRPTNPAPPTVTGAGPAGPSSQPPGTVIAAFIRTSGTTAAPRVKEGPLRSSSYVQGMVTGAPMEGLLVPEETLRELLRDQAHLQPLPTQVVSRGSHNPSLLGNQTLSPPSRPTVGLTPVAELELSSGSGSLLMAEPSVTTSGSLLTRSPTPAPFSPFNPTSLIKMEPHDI
Outline: as §1

ELK4 = target: T9, ELK4 (Homo sapiens, UniProt P28324-2 1-405); conditions: protein: recombinant; tags: N-terminal GST; dsDNA, one strand shown
T9 sequence: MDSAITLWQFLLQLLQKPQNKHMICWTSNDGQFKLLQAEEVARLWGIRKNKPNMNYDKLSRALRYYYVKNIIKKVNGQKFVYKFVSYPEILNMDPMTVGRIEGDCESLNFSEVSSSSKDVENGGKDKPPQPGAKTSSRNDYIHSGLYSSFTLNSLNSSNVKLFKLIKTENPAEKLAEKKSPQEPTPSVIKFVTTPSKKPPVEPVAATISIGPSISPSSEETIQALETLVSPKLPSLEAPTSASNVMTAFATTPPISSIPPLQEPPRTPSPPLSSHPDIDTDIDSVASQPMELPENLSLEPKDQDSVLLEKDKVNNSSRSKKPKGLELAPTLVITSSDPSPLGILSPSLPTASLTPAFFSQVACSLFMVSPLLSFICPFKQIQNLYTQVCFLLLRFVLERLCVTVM
Outline: as §1

ETV2 = target: T10, ETV2 (Homo sapiens, UniProt O00321 1-342); conditions: protein: recombinant; tags: N-terminal GST; dsDNA, one strand shown
T10 sequence: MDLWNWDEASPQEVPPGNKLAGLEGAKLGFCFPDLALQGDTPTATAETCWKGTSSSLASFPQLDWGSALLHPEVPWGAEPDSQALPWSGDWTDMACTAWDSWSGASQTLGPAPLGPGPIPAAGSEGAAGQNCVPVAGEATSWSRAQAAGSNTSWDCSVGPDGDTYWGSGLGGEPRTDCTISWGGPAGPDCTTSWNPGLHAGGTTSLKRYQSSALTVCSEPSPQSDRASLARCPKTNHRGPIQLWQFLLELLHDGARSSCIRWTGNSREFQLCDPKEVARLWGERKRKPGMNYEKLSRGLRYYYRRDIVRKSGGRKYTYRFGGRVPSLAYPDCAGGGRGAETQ
Outline: as §1

ELF3 = target: T11, ELF3 (Homo sapiens, UniProt P78545 1-371); conditions: protein: recombinant; tags: N-terminal GST; dsDNA, one strand shown
T11 sequence: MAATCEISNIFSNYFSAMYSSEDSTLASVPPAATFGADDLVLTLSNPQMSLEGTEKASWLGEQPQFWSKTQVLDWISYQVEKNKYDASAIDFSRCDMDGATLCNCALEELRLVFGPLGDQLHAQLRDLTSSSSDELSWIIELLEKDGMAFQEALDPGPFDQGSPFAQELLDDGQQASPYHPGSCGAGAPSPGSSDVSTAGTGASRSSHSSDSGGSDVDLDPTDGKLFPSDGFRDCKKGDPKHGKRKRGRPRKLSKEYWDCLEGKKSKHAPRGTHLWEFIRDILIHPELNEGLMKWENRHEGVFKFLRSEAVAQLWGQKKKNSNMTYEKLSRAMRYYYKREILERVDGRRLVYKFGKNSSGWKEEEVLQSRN
Outline: as §1

CRX = CRX (Homo sapiens, UniProt O43186 1-299); conditions: protein: recombinant; tags: N-terminal GST; dsDNA, one strand shown
Sequence of CRX (O43186 whole entry): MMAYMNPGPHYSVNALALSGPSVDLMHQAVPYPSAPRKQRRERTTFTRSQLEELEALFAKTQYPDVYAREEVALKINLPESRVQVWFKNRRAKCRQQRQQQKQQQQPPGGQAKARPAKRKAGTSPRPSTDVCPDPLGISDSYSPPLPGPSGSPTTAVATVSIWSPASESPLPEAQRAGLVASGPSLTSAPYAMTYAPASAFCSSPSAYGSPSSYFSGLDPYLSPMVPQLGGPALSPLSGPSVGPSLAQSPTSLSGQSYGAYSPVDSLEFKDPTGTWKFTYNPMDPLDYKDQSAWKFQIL
Outline: as §1

ETV1 = ETV1 (Homo sapiens, UniProt P50549 1-477); conditions: protein: recombinant; tags: N-terminal GST; dsDNA, one strand shown
Sequence of ETV1 (P50549 whole entry): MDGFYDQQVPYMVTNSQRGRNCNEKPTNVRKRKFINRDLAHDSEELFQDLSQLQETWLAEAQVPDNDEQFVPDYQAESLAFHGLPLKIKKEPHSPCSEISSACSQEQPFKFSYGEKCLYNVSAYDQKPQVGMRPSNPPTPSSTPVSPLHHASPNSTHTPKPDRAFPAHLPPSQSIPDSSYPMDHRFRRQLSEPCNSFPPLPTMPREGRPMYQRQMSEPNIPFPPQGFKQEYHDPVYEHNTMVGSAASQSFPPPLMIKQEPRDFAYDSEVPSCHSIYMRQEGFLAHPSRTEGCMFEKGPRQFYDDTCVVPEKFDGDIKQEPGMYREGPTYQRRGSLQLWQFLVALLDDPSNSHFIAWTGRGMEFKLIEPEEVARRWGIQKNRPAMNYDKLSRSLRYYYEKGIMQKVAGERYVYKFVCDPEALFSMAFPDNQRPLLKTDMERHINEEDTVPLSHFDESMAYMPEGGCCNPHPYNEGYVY
Outline: as §1

With CAAAAT the binding signal (FLI1) was 1.16 fold enrichment (6-mer frequency, TF over GST control), the binding signal (ELK1) was 1.11 fold enrichment (6-mer frequency, TF over GST control) and the binding signal (GABPA) was 1.2 fold enrichment (6-mer frequency, TF over GST control). The binding signal (ERG) was 1.27 fold enrichment (6-mer frequency, TF over GST control), the binding signal (ELF1) was 1.18 fold enrichment (6-mer frequency, TF over GST control) and the binding signal (EHF) was 1.16 fold enrichment (6-mer frequency, TF over GST control). For the same sequence, the binding signal (SPI1) was 1.28 fold enrichment (6-mer frequency, TF over GST control), the binding signal (SPIB) was 1.18 fold enrichment (6-mer frequency, TF over GST control) and the binding signal (ELK3) was 1.21 fold enrichment (6-mer frequency, TF over GST control). The binding signal (FEV) was 1.17 fold enrichment (6-mer frequency, TF over GST control), the binding signal (ETV5) was 1.22 fold enrichment (6-mer frequency, TF over GST control) and the binding signal (HSF1) was 1.2 fold enrichment (6-mer frequency, TF over GST control). For the same sequence, the binding signal (SPIC) was 1.16 fold enrichment (6-mer frequency, TF over GST control), the binding signal (ELF4) was 1.25 fold enrichment (6-mer frequency, TF over GST control) and the binding signal (ELK4) was 1.23 fold enrichment (6-mer frequency, TF over GST control). For the same sequence, the binding signal (ETV2) was 1.28 fold enrichment (6-mer frequency, TF over GST control), the binding signal (ELF3) was 1.2 fold enrichment (6-mer frequency, TF over GST control) and the binding signal (CRX) was 1.22 fold enrichment (6-mer frequency, TF over GST control). The binding signal (ETV1) was 1.25 fold enrichment (6-mer frequency, TF over GST control).
